The text below walks through data of PubChem BioAssay (NCI).

Test systems include NCI-H23 lung; NCI-H226 lung; NCI-H322M lung; HOP-62 NSCLC; NCI-H460 lung; HOP-92 NSCLC; NCI-H522 lung; A549/ATCC NSCLC; 786-0 renal; COLO 205 colon; DU-145 prostate; K-562 leukemia; MALME-3M melanoma; MDA-MB-231 breast; RXF 393 renal; SF-268 CNS; SF-295 CNS; SF-539 CNS; UACC-257 melanoma; M14 melanoma.
Common to all, as to experiment: NCI-60 one-dose screen, 48 h (100 = growth as untreated, 0 = no growth, -100 = all killed)
Common to all, as to settings: 10 µM unless noted

Compounds without any hit were thinned out: in the full panel of roughly 83,000, 20% have a hit.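 Method: cells in 96-well plates; compound added at one concentration; 48 h incubation; percent growth measured; values under 10 scored active.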 A number with no mark means an inactive call. Calls of active or inactive are those of the source.

For the compound `CCCCCc1c(C)[nH]c(/C=C2\N=C(c3ccc[nH]3)C=C2CC)c1C`, the growth in the assay on NCI-H23 lung is -81% (active); with NCI-H226 lung, -92.3% (active); in the assay on NCI-H322M lung, -90.2% (active); in the assay with HOP-62 NSCLC, -72.2% (active); with NCI-H460 lung, -73.3% (active); with HOP-92 NSCLC, -91.8% (active). Moreover, the growth with NCI-H522 lung is -88.8% (active); with A549/ATCC NSCLC, -86.4% (active); in the assay on 786-0 renal, -93.6% (active); in the assay with COLO 205 colon, -87.7% (active); in the assay with DU-145 prostate, -94.8% (active); in the assay on K-562 leukemia, -75.8% (active). In addition, the growth was -74.9% (active) in the assay with MALME-3M melanoma; -94.3% (active) in the assay with MDA-MB-231 breast; -91% (active) in the assay with RXF 393 renal; -75.8% (active) in the assay on SF-268 CNS; -70.9% (active) with SF-295 CNS; -82.7% (active) in the assay with SF-539 CNS. In addition, the results for the growth in the assay with UACC-257 melanoma and in the assay with M14 melanoma were -84.2% (active) and -96.6% (active), respectively.

Consider `Cc1cc(C)c2c(n1)sc1c(Nc3ccc(OCc4ccccc4)cc3)ncnc12`, for which the growth in the assay with NCI-H23 lung was 101%; with NCI-H226 lung it was 96.2%; with NCI-H322M lung, 92.8%; in the assay with HOP-62 NSCLC it was 101%; with NCI-H460 lung, 98.8%; in the assay with HOP-92 NSCLC, 88.2%. Also, the growth is 90.1% in the assay on NCI-H522 lung; 101% in the assay with A549/ATCC NSCLC; 97.8% with 786-0 renal; 111% in the assay on COLO 205 colon; 104% in the assay with DU-145 prostate; 95.2% in the assay with K-562 leukemia. The growth with MALME-3M melanoma was 88.6%; in the assay on MDA-MB-231 breast, 109%; with RXF 393 renal, 104%; with SF-268 CNS it was 101%; with SF-295 CNS, 101%; with SF-539 CNS, 107%. For the same compound, the growth was 106% with UACC-257 melanoma and 108% with M14 melanoma.

In the case of `CCCCc1n(Cc2ccc3ccccc3n2)cc[n+]1Cc1ccc2ccccc2n1`, the growth is 4.77% (active) in the assay with NCI-H23 lung; 26.7% with NCI-H226 lung; 41.4% in the assay with NCI-H322M lung; 25.2% in the assay with HOP-62 NSCLC; 16.5% in the assay with NCI-H460 lung; 4.31% (active) in the assay with HOP-92 NSCLC. For the same compound, the growth with NCI-H522 lung was 10%; with A549/ATCC NSCLC, 44.8%; in the assay with 786-0 renal, 56.9%; in the assay with COLO 205 colon, -34.4% (active); in the assay with DU-145 prostate it was 40.8%; in the assay with K-562 leukemia it was 6.71% (active). Besides, the growth in the assay with MALME-3M melanoma was -2.99% (active); in the assay with MDA-MB-231 breast, 9.88% (active); in the assay with RXF 393 renal, 20.8%; with SF-268 CNS it was 19.9%; with SF-295 CNS it was 25.2%; with SF-539 CNS it was 16.3%. For the same compound, the growth with UACC-257 melanoma was -11.9% (active); in the assay with M14 melanoma it was 17.1%.

Turning to `COc1cc2c(cc1C)NC(=O)/C2=C\c1c[nH]c2ccccc12`, the growth is 79.9% in the assay on NCI-H23 lung; 84% in the assay on NCI-H226 lung; 65.8% in the assay on NCI-H322M lung; 75.2% in the assay with HOP-62 NSCLC; 40.6% in the assay with NCI-H460 lung; 50.1% with HOP-92 NSCLC. For the same compound, the growth in the assay on NCI-H522 lung is 54.7%; in the assay on A549/ATCC NSCLC, 52.5%; with 786-0 renal it was 65.4%; with COLO 205 colon it was 91.1%; in the assay on DU-145 prostate, 78.6%; in the assay on K-562 leukemia it was 40.6%. For the same compound, the growth was 75.9% in the assay with MALME-3M melanoma; 60.8% in the assay on MDA-MB-231 breast; 47% with RXF 393 renal; 81.6% with SF-268 CNS; 26.4% in the assay with SF-295 CNS; 69.7% with SF-539 CNS. Besides, the growth was 90% in the assay on UACC-257 melanoma and 80.9% in the assay on M14 melanoma.

Take `Cc1n(Cc2ccc3ccccc3n2)cc[n+]1Cc1ccc2ccccc2c1`: the growth with NCI-H23 lung was 2.01% (active); with NCI-H226 lung, 12.7%; in the assay on NCI-H322M lung, 26%; in the assay with HOP-62 NSCLC, 13.3%; with NCI-H460 lung, 10.2%; with HOP-92 NSCLC, -6.1% (active). In addition, the growth in the assay with NCI-H522 lung was 3.95% (active); with A549/ATCC NSCLC, 33.5%; with 786-0 renal it was 63.3%; in the assay with COLO 205 colon, -38.4% (active); in the assay with DU-145 prostate it was 26.6%; in the assay with K-562 leukemia it was 11.5%. Moreover, the growth is -30.2% (active) in the assay with MALME-3M melanoma; 2.1% (active) with MDA-MB-231 breast; 9.37% (active) in the assay on RXF 393 renal; 20.8% in the assay with SF-268 CNS; 9.7% (active) in the assay with SF-295 CNS; 14.3% in the assay on SF-539 CNS. In addition, the growth with UACC-257 melanoma is -15.1% (active); with M14 melanoma, 18.2%.

Regarding `CCOC(=O)C1=C(C)NC(SCc2nnc(-c3ccc(Cl)cc3)o2)=NC1c1ccc(Cl)cc1` (stereo not given), the growth in the assay with NCI-H23 lung was 78.8%; in the assay on NCI-H226 lung it was 69.9%; with NCI-H322M lung it was 82.3%; in the assay on HOP-62 NSCLC, 92.8%; with NCI-H460 lung, 79%; in the assay on HOP-92 NSCLC, 64.1%. Besides, the growth in the assay with NCI-H522 lung is 68.9%; with A549/ATCC NSCLC, 69%; in the assay with 786-0 renal, 83.4%; in the assay with COLO 205 colon, 79.6%; in the assay on DU-145 prostate, 87.2%; with K-562 leukemia, 55.8%. Besides, the growth in the assay on MALME-3M melanoma is 81.7%; in the assay on MDA-MB-231 breast, 62.7%; with RXF 393 renal, 67.7%; with SF-268 CNS it was 86%; in the assay on SF-295 CNS it was 74.1%; in the assay on SF-539 CNS, 87.7%. The growth with UACC-257 melanoma is 86.9%; in the assay with M14 melanoma, 69.3%.

Consider `COc1cc2nccc(Oc3ccc(NC(=O)C4(C(=O)Nc5ccc(F)cc5)CC4)cc3)c2cc1OC(=O)c1ccc(N)cc1`, for which the growth is 37.8% in the assay with NCI-H23 lung; 55.7% in the assay with NCI-H226 lung; 43% in the assay on NCI-H322M lung; 11.7% in the assay with HOP-62 NSCLC; 24.7% with NCI-H460 lung; -13.3% (active) in the assay on HOP-92 NSCLC. Also, the growth with NCI-H522 lung is 21.4%; in the assay with A549/ATCC NSCLC it was 33.6%; in the assay with 786-0 renal, -17.4% (active); in the assay on COLO 205 colon, -36.5% (active); in the assay with DU-145 prostate, 45.3%; with K-562 leukemia it was -20.9% (active). The growth is 26% with MALME-3M melanoma; -1.25% (active) in the assay with MDA-MB-231 breast; -10.4% (active) in the assay on RXF 393 renal; 29.4% in the assay on SF-268 CNS; -74.6% (active) in the assay on SF-295 CNS; -1.2% (active) in the assay on SF-539 CNS. The growth in the assay on UACC-257 melanoma was 33.5%; in the assay on M14 melanoma it was 10.8%.

Take `COc1cc(C2CC(c3ccc(Cl)cc3)=NN2C=O)ccc1OS(=O)(=O)c1ccc(C)cc1` (stereo not given): the growth with NCI-H23 lung was 83.5%; with NCI-H226 lung, 84.5%; in the assay with NCI-H322M lung, 97%; in the assay with HOP-62 NSCLC, 96.6%; with NCI-H460 lung, 91%; in the assay with HOP-92 NSCLC, 85.1%. Besides, the growth in the assay with NCI-H522 lung was 82.7%; in the assay with A549/ATCC NSCLC, 78.8%; with 786-0 renal, 88.4%; with COLO 205 colon it was 100%; in the assay on DU-145 prostate, 105%; in the assay with K-562 leukemia, 82.1%. Also, the growth is 93.8% in the assay on MALME-3M melanoma; 92.5% with MDA-MB-231 breast; 97.2% with RXF 393 renal; 100% in the assay on SF-268 CNS; 87.4% in the assay on SF-295 CNS; 89.6% in the assay on SF-539 CNS. Also, the figures for the growth with UACC-257 melanoma and with M14 melanoma were 85.3% and 84%, respectively.
